# Only a selection was taken, and hits are over-represented in it overall.
# miR122 inh: miR-122 sensor activation; Huh7 psiCHECK-miR122 Renilla luciferase sensor, 48 h; activation, % at 12.5 µM; 340,000 tested, 0.14% active; AID 623901;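 active means mean activation of 30% or more, with every replicate also reaching 30%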;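 further: 0% = median of neutral control wells and 100% = median of positive control wells; higher luciferase signal means stronger suppression of miR-122 activity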
# * hit, by the source's call.
SMILES,miR122 inh
O=C(NC[C@@H]1[C@H](c2ccccc2)[C@@H](CO)N1C(=O)C1CC1)NC1CCCC1,-108.3
CC(C)CC#Cc1cnc2c(c1)C(=O)N([C@H](C)CO)C[C@@H](C)[C@H](CN(C)C(=O)NC1CCCC1)O2,-3.2
Cc1ccc(S(=O)(=O)N(C)C[C@@H]2Oc3cc(C#CC4CCCC4)ccc3S(=O)(=O)N([C@H](C)CO)C[C@@H]2C)cc1,3.4
CCN1CCN(Cc2ccc(NC(=O)c3cc(NC(=O)c4cc5cccc(OC)c5o4)cc(OC)c3)cc2C(F)(F)F)CC1,31.2*
COc1cccc(C2NC(=S)NC(C)=C2C(=O)c2ccccc2)c1OC (stereo not drawn),-147.1
COCC(=O)N(C)C[C@H]1Oc2cc(-c3ccc(C#N)cc3)ccc2S(=O)(=O)N([C@@H](C)CO)C[C@H]1C,50.8*
Clc1ccc2c(N/N=C/c3ccccc3Br)ccnc2c1,58.8*
C[C@@H]1CN([C@H](C)CO)C(=O)c2cccc(N(C)C)c2O[C@H]1CN(C)C(=O)Nc1ccccc1,-124.5
COc1ccc(C#Cc2ccc3c(c2)O[C@@H](CN(C)C(=O)CN2CCOCC2)[C@@H](C)CN([C@H](C)CO)S3(=O)=O)cc1,35.8*
Oc1ccc(-c2nc(-c3ccc(O)c(O)c3)cs2)cc1,30.3*
CC(C)CC#Cc1ccc2c(c1)O[C@@H](CN(C)C(=O)C1CCOCC1)[C@H](C)CN([C@H](C)CO)S2(=O)=O,-5.9
O=C(Nc1ccc(F)cc1)N1CCCCN2[C@H](CO)[C@@H](c3ccc(C#Cc4ccccc4)cc3)[C@H]2C1,34.2*
S=C(NCCc1ccccc1)Nc1ccc(Cl)cc1Cl,-94.9
C[C@H](CO)N1C[C@H](C)[C@@H](CN(C)C(=O)Nc2ccccc2)Oc2cc(-c3cccc(C(=O)N(C)C)c3)ccc2S1(=O)=O,9.5
C/C=C/c1ccc2c(c1)O[C@H](CN(C)C(=O)c1cccnc1)[C@@H](C)CN([C@@H](C)CO)S2(=O)=O,-13.5
C[C@H](O)C#Cc1ccc2c(c1)O[C@@H](CN(C)C(=O)c1ccncc1)[C@@H](C)CN([C@@H](C)CO)S2(=O)=O,1.5
CC(C)NC(=O)Nc1ccc2c(c1)CC(=O)N([C@H](C)CO)C[C@@H](C)[C@@H](CN(C)Cc1ccc(Oc3ccccc3)cc1)O2,-96.6
C[C@H]1CN([C@@H](C)CO)S(=O)(=O)c2ccc(-c3ccc(C#N)cc3)cc2O[C@@H]1CN(C)C(=O)Nc1cc(F)ccc1F,-18.8
COc1ccc(C#Cc2cnc3c(c2)C(=O)N([C@@H](C)CO)C[C@@H](C)[C@H](CN(C)CC2CCCC2)O3)cc1,7.2
COc1cccc(-c2ccc3c(c2)O[C@H](CN(C)Cc2cccnc2)[C@H](C)CN([C@H](C)CO)S3(=O)=O)c1,1.5
CNC[C@H]1Oc2cc(-c3ccccc3OC)ccc2S(=O)(=O)N([C@H](C)CO)C[C@@H]1C,-0.8
COc1ccc(C#Cc2ccc3c(c2)O[C@H](CN(C)C)[C@H](C)CN([C@H](C)CO)S3(=O)=O)cc1,-2.9
CCC(=O)Nc1ccc2c(c1)OC[C@@H](C)N(C(=O)c1ccccc1F)C[C@H](C)[C@H](OC)CN(C)C2=O,-0.6
C[C@H](CO)N1C[C@H](C)[C@H](CN(C)C(=O)Cc2ccccn2)Oc2cc(-c3ccc(C(=O)N(C)C)cc3)ccc2S1(=O)=O,4.0
C[C@H](O)C#Cc1cnc2c(c1)C(=O)N([C@@H](C)CO)C[C@H](C)[C@@H](CN(C)Cc1cncnc1)O2,-5.9
SMILES,miR122 inh
C[C@H](CO)N1C[C@H](C)[C@@H](CN(C)Cc2ccccn2)Oc2cc(-c3cccc(C#N)c3)ccc2S1(=O)=O,-38.7
C[C@@H]1CN([C@H](C)CO)C(=O)c2cc(C#Cc3cccnc3)cnc2O[C@@H]1CN(C)Cc1ccncc1,7.7
CO[C@H]1CN(C)C(=O)c2ccc(NC(=O)Nc3cccc(F)c3)cc2OC[C@@H](C)N(C)C[C@@H]1C,-1.8
C[C@@H]1CN([C@@H](C)CO)S(=O)(=O)c2ccc(C#CC3CC3)cc2O[C@H]1CN(C)C(=O)C1CC1,-26.5
CO[C@@H]1CN(C)C(=O)c2cc(NC(=O)C3CCOCC3)ccc2OC[C@@H](C)N(C)C[C@@H]1C,-1.8
C[C@H](CO)N1C[C@H](C)[C@@H](CN(C)Cc2ccc(C(F)(F)F)cc2)Oc2c(cccc2N(C)C)C1=O,-98.0
C[C@H](CO)N1C[C@H](C)[C@H](CN(C)C(=O)Nc2ccc(F)cc2)Oc2ncc(-c3cccnc3)cc2C1=O,5.6
N=c1c2c(-c3ccccc3)c(-c3ccccc3)n(Cc3ccco3)c2ncn1CCO,43.2*
CC(C)CC#Cc1ccc2c(c1)O[C@@H](CN(C)C(=O)NC1CCCC1)[C@H](C)CN([C@@H](C)CO)S2(=O)=O,-15.4
O=S(=O)(Nc1cccc2ncccc12)c1cccs1,-234.4
O=C(Nc1ccccc1F)N1CCCCN2[C@@H](CO)[C@@H](c3ccc(C#Cc4ccccc4)cc3)[C@@H]2C1,37.4*
Cc1cc(C(=O)Nc2cccc3c2O[C@@H](CN(C)CC2CCCCC2)[C@@H](C)CN([C@H](C)CO)C3=O)n(C)n1,-96.5
COCC#Cc1ccc2c(c1)O[C@H](CN(C)C(=O)C1CCCCC1)[C@@H](C)CN([C@H](C)CO)S2(=O)=O,-12.3
COc1ccccc1-c1ccc2c(c1)O[C@@H](CN(C)S(=O)(=O)c1ccc(C)cc1)[C@H](C)CN([C@H](C)CO)S2(=O)=O,0.4
C[C@H](CO)N1C[C@H](C)[C@@H](CN(C)S(C)(=O)=O)Oc2cc(C#Cc3ccccc3)ccc2S1(=O)=O,-130.2
CCC(=O)Nc1ccc2c(c1)OC[C@H](C)NC[C@@H](C)[C@@H](OC)CN(C)C2=O,-7.2
C[C@@H]1CCCCO[C@H](CN(C)CC2CCCCC2)[C@H](C)CN([C@@H](C)CO)C(=O)c2cc(NC(=O)Nc3ccc(C(F)(F)F)cc3)ccc2O1,31.7*
CCC(=O)Nc1ccc2c(c1)OC[C@H](C)N(CCC(F)(F)F)C[C@H](C)[C@H](OC)CN(C)C2=O,-3.2
C[C@H](CO)N1C[C@H](C)[C@@H](CN(C)CC2CCOCC2)Oc2ncc(-c3ccc(F)cc3)cc2C1=O,1.8
COCC(=O)N(C)C[C@H]1Oc2ncc(/C=C/c3ccccc3)cc2C(=O)N([C@@H](C)CO)C[C@H]1C,8.3
COc1cccc(NC(=O)N(C)C[C@H]2Oc3ncc(C#Cc4ccccc4)cc3C(=O)N([C@@H](C)CO)C[C@H]2C)c1,5.0
COc1cccc(NS(=O)(=O)c2cc(C)sc2C)c1,-121.4
COCC#Cc1ccc2c(c1)O[C@H](CN(C)C(C)=O)[C@@H](C)CN([C@@H](C)CO)S2(=O)=O,-2.4
C[C@@H]1CN([C@H](C)CO)C(=O)c2cc(C3=CCCCC3)cnc2O[C@@H]1CN(C)C(=O)Cc1ccccc1,-0.3
CC(C)C#Cc1ccc2c(c1)O[C@H](CN(C)C(=O)c1ccccc1)[C@H](C)CN([C@H](C)CO)S2(=O)=O,12.3
C[C@@H]1CN([C@H](C)CO)C(=O)c2cccc(NC(=O)c3cnccn3)c2O[C@@H]1CN(C)C(=O)Nc1cccc2ccccc12,-95.0
COc1cccc(-c2cnc3c(c2)C(=O)N([C@H](C)CO)C[C@H](C)[C@H](CN(C)S(=O)(=O)c2ccc(C)cc2)O3)c1,-1.2
O=C(c1cc([N+](=O)[O-])ccc1N1CCOCC1)N1CCN(c2ccccc2)CC1,-90.3
